{"source": "paper PMC7862700", "about": "“An all-to-all approach to the identification of sequence-specific readers for epigenetic DNA modifications on cytosine”"}
{"target": "SPIB (Homo sapiens, UniProt Q01892 1-262)", "sequence (Q01892 whole entry)": "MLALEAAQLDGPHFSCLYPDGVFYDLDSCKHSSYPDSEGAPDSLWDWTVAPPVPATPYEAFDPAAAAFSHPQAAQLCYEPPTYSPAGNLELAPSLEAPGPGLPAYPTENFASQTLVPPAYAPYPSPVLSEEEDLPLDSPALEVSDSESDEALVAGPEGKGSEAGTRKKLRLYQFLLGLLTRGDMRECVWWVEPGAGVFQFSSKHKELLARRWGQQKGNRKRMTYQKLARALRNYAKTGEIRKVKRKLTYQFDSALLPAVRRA", "assay": "DAPPL (digital affinity profiling via proximity ligation, sequencing); 10 mM Tris-HCl pH 7.5, 50 mM NaCl, 1 mM DTT, 4% glycerol, room temperature, 30 min; GST-TFs on glutathione beads, 16-mer random dsDNA library, 0.1% formaldehyde crosslink after washing; high values mean tight binding", "conditions": "protein: recombinant; tags: N-terminal GST; dsDNA, one strand shown", "method_in_brief": "(§1)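 Sequencing on an Illumina NextSeq500 followed washing, crosslinking with 0.1% formaldehyde, proximity ligation (BsaI/T4 ligase, 1 h, 37 °C) and PCR amplification of pools that had been incubated for 30 min at room temperature with 200 nmole of a random double-stranded 16-mer DNA library in Tris/NaCl/DTT/glycerol buffer. Each pool held DNA-barcoded human transcription factors, expressed in yeast as GST fusions and captured on glutathione beads, plus a tag-only sample. Binding signal is a hexamer's read frequency for a factor divided by its frequency in the tag-only sample.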"}
{"sequence": "TGGTCG", "binding signal": "1 fold enrichment (6-mer frequency, TF over GST control)"}
{"sequence": "GACCGG", "binding signal": "1.07 fold enrichment (6-mer frequency, TF over GST control)"}
{"sequence": "GGGTAT", "binding signal": "1.02 fold enrichment (6-mer frequency, TF over GST control)"}
{"sequence": "AACGCA", "binding signal": "1.04 fold enrichment (6-mer frequency, TF over GST control)"}
{"sequence": "ATCCGT", "binding signal": "1.1 fold enrichment (6-mer frequency, TF over GST control)"}
{"sequence": "AGCGTC", "binding signal": "1.04 fold enrichment (6-mer frequency, TF over GST control)"}
{"sequence": "GTGCCT", "binding signal": "1.05 fold enrichment (6-mer frequency, TF over GST control)"}
{"sequence": "CCACCG", "binding signal": "1.09 fold enrichment (6-mer frequency, TF over GST control)"}
{"sequence": "ATAGGC", "binding signal": "1.11 fold enrichment (6-mer frequency, TF over GST control)"}
{"sequence": "GTACCA", "binding signal": "1.02 fold enrichment (6-mer frequency, TF over GST control)"}
{"sequence": "GCGTAT", "binding signal": "1.11 fold enrichment (6-mer frequency, TF over GST control)"}
{"sequence": "GCCGGA", "binding signal": "1.01 fold enrichment (6-mer frequency, TF over GST control)"}
{"sequence": "GGCTAT", "binding signal": "1.02 fold enrichment (6-mer frequency, TF over GST control)"}
{"sequence": "GGATAC", "binding signal": "1 fold enrichment (6-mer frequency, TF over GST control)"}
{"sequence": "GGACTT", "binding signal": "1.11 fold enrichment (6-mer frequency, TF over GST control)"}
{"sequence": "AGTCCT", "binding signal": "1.13 fold enrichment (6-mer frequency, TF over GST control)"}
{"sequence": "CAGTTC", "binding signal": "1.04 fold enrichment (6-mer frequency, TF over GST control)"}
{"target": "T1, ELK3 (Homo sapiens, UniProt P41970 1-407)", "T1 sequence": "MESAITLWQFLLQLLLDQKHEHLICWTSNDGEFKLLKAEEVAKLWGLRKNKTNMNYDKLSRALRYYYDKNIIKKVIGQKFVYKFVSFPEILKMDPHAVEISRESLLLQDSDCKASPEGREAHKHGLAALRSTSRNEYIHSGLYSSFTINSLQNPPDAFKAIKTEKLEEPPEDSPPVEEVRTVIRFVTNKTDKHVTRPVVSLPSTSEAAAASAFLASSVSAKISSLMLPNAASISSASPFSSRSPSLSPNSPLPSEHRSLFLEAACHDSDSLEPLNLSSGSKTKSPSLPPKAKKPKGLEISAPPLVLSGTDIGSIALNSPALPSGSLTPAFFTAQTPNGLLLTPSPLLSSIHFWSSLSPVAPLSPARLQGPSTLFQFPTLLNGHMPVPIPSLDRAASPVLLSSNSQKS", "assay": "DAPPL (digital affinity profiling via proximity ligation, sequencing); 10 mM Tris-HCl pH 7.5, 50 mM NaCl, 1 mM DTT, 4% glycerol, room temperature, 30 min; GST-TFs on glutathione beads, 16-mer random dsDNA library, 0.1% formaldehyde crosslink after washing; high values mean tight binding", "conditions": "protein: recombinant; tags: N-terminal GST; dsDNA, one strand shown", "method_in_brief": "as §1"}
{"sequence": "AACTGT", "binding signal": "1.06 fold enrichment (6-mer frequency, TF over GST control)"}
{"sequence": "TATGAG", "binding signal": "1.02 fold enrichment (6-mer frequency, TF over GST control)"}
{"sequence": "TGGTCG", "binding signal": "1.11 fold enrichment (6-mer frequency, TF over GST control)"}
{"sequence": "GACCGG", "binding signal": "1.23 fold enrichment (6-mer frequency, TF over GST control)"}
{"sequence": "GGGTAT", "binding signal": "1.04 fold enrichment (6-mer frequency, TF over GST control)"}
{"sequence": "AGTTAC", "binding signal": "1.03 fold enrichment (6-mer frequency, TF over GST control)"}
{"sequence": "AACGCA", "binding signal": "1.06 fold enrichment (6-mer frequency, TF over GST control)"}
{"sequence": "AGCGTC", "binding signal": "1.05 fold enrichment (6-mer frequency, TF over GST control)"}
{"sequence": "CCACCG", "binding signal": "1.06 fold enrichment (6-mer frequency, TF over GST control)"}
{"sequence": "ATAGGC", "binding signal": "1.02 fold enrichment (6-mer frequency, TF over GST control)"}
{"sequence": "ATAGGG", "binding signal": "1.06 fold enrichment (6-mer frequency, TF over GST control)"}
{"sequence": "GCCGGA", "binding signal": "1.11 fold enrichment (6-mer frequency, TF over GST control)"}
{"sequence": "GGACTT", "binding signal": "1.11 fold enrichment (6-mer frequency, TF over GST control)"}
{"sequence": "AGTCCT", "binding signal": "1.01 fold enrichment (6-mer frequency, TF over GST control)"}
{"sequence": "AGCGGC", "binding signal": "1.03 fold enrichment (6-mer frequency, TF over GST control)"}
{"target": "T2, FEV (Homo sapiens, UniProt Q99581 1-238)", "T2 sequence": "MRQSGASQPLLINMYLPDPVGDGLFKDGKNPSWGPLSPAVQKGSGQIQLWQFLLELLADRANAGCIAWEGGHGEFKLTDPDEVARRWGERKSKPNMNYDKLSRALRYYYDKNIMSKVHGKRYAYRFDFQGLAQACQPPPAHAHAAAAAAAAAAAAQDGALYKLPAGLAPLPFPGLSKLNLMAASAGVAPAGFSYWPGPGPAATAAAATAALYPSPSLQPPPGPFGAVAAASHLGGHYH", "assay": "DAPPL (digital affinity profiling via proximity ligation, sequencing); 10 mM Tris-HCl pH 7.5, 50 mM NaCl, 1 mM DTT, 4% glycerol, room temperature, 30 min; GST-TFs on glutathione beads, 16-mer random dsDNA library, 0.1% formaldehyde crosslink after washing; high values mean tight binding", "conditions": "protein: recombinant; tags: N-terminal GST; dsDNA, one strand shown", "method_in_brief": "as §1"}
{"sequence": "GTCCGG", "binding signal": "1.15 fold enrichment (6-mer frequency, TF over GST control)"}
{"sequence": "GACCGG", "binding signal": "2.09 fold enrichment (6-mer frequency, TF over GST control)"}
{"sequence": "GAAACC", "binding signal": "1.08 fold enrichment (6-mer frequency, TF over GST control)"}
{"sequence": "AACGCA", "binding signal": "1.11 fold enrichment (6-mer frequency, TF over GST control)"}
{"sequence": "ATCCGT", "binding signal": "1.1 fold enrichment (6-mer frequency, TF over GST control)"}
{"sequence": "AGCGTC", "binding signal": "1.04 fold enrichment (6-mer frequency, TF over GST control)"}
{"sequence": "CCACCG", "binding signal": "1.26 fold enrichment (6-mer frequency, TF over GST control)"}
{"sequence": "ATAGGC", "binding signal": "1.07 fold enrichment (6-mer frequency, TF over GST control)"}
{"sequence": "GTACCA", "binding signal": "1.01 fold enrichment (6-mer frequency, TF over GST control)"}
{"sequence": "GTGCCC", "binding signal": "1 fold enrichment (6-mer frequency, TF over GST control)"}
{"sequence": "GCCGGA", "binding signal": "1.59 fold enrichment (6-mer frequency, TF over GST control)"}
{"sequence": "GGCTAT", "binding signal": "1.06 fold enrichment (6-mer frequency, TF over GST control)"}
{"sequence": "TAGGCC", "binding signal": "1.05 fold enrichment (6-mer frequency, TF over GST control)"}
{"sequence": "GGACTT", "binding signal": "1.4 fold enrichment (6-mer frequency, TF over GST control)"}
{"sequence": "GCCCGG", "binding signal": "1.04 fold enrichment (6-mer frequency, TF over GST control)"}
